Measured values: ChEMBL document CHEMBL4296182, “CO-ADD screening of NIH NCI Diversity Set V”
For part of these data: Entries with a potency or affinity are not part of this list.

Legend:
[1] = system: Staphylococcus aureus; assay: Antibacterial activity against Staphylococcus aureus MRSA ATCC 43300 (CO-ADD:GP_020); MIC in CAMBH media using NBS plates, by Resazurin F(560/590); format: functional; settings: Concentration 20 uM, ASSAY_TEST Inhibition of Bacterial Growth, detection method Resazurin, Fluorescence (ex560/em590), MEDIA CAMHB, plate type 384well, CORNING #3640, time 18 hr
[2] = system: Acinetobacter baumannii; assay: Antibacterial activity against Acinetobacter baumannii ATCC 19606 (CO-ADD:GN_034); MIC in CAMBH media using NBS plates, by Resazurin F(560/590); format: functional; settings: Concentration 20 uM, ASSAY_TEST Inhibition of Bacterial Growth, detection method Resazurin, Fluorescence (ex560/em590), MEDIA CAMHB, plate type 384well, CORNING #3640, time 18 hr
[3] = system: Escherichia coli; assay: Antibacterial activity against Escherichia coli ATCC 25922 (CO-ADD:GN_001); MIC in CAMBH media using NBS plates, by Resazurin F(560/590); format: functional; settings: Concentration 20 uM, ASSAY_TEST Inhibition of Bacterial Growth, detection method Resazurin, Fluorescence (ex560/em590), MEDIA CAMHB, plate type 384well, CORNING #3640, time 18 hr
[4] = system: Klebsiella pneumoniae; settings: Concentration 20 uM; ASSAY_TEST Inhibition of Bacterial Growth; detection method Absorption (OD600); MEDIA CAMHB; plate type 384well; NBS; CORNING #3640; time 18 hr
[5] = system: Candida albicans; settings: 20 µM
[6] = system: Cryptococcus neoformans; settings: Concentration 20 uM; ASSAY_TEST Inhibition of Fungal Growth; detection method Resazurin; Absorption (OD600-OD570); plate type 384well; NBS; CORNING #3640

## CCC(C)c1c(N)n(S(=O)(=O)c2ccc(C)cc2)oc1=O (stereo unspecified)
[1]
  Inhibition: 12.19%
[2]
  Inhibition: -9.07%
[3]
  Inhibition: 9%
[4]
  Inhibition: 8.85%
[5]
  Inhibition: 1.8%
[6]
  Inhibition: -2.18%

## CN1N=C(N)c2cn(C3OC(COP(=O)(O)O)C(O)C3O)c3ncnc1c23 (stereo unspecified)
[1]
  Inhibition: 8.75%
[2]
  Inhibition: 8.14%
[3]
  Inhibition: -1.62%
[4]
  Inhibition: 4.46%
[5]
  Inhibition: -1.48%
[6]
  Inhibition: -0.7%

## Oc1nc(S)ncc1Oc1ccc(Cl)cc1Cl
[1]
  Inhibition: 8.02%
[2]
  Inhibition: 11.12%
[3]
  Inhibition: 2.19%
[4]
  Inhibition: 10.84%
[5]
  Inhibition: 6.27%
[6]
  Inhibition: -6.95%

## CC(=O)NC1(C(=O)O)CCCC1
[1]
  Inhibition: 8.27%
[2]
  Inhibition: -6.77%
[3]
  Inhibition: 8.7%
[4]
  Inhibition: 15.18%
[5]
  Inhibition: 4.3%
[6]
  Inhibition: 0.8%

## CCOC(=O)c1c(C)nc(C)c(C(=O)OCC)c1-c1ccc(OC)cc1
[1]
  Inhibition: 0.94%
[2]
  Inhibition: 2.04%
[3]
  Inhibition: -21.92%
[4]
  Inhibition: 2.6%
[5]
  Inhibition: 6.74%
[6]
  Inhibition: 19.28%

## Nc1nc(O)c2nn(-c3ccccc3)nc2n1
[1]
  Inhibition: 7.59%
[2]
  Inhibition: -13.43%
[3]
  Inhibition: 5.48%
[4]
  Inhibition: 0.39%
[5]
  Inhibition: -3.03%
[6]
  Inhibition: 29.86%

## Oc1ccc(Nc2ccnc3cc(Cl)ccc23)cc1
[1]
  Inhibition: -0.21%
[2]
  Inhibition: 16.04%
[3]
  Inhibition: -4.01%
[4]
  Inhibition: 17.31%
[5]
  Inhibition: 0.86%
[6]
  Inhibition: -3.23%

## Nc1ccc(C(=O)Nc2ccc(NC(=O)c3ccco3)c(O)c2)cc1
[1]
  Inhibition: 1%
[2]
  Inhibition: 0.24%
[3]
  Inhibition: 0.6%
[4]
  Inhibition: 17.4%
[5]
  Inhibition: 3.85%
[6]
  Inhibition: -8.99%

## O=C(Nc1cccnc1)c1cccc([N+](=O)[O-])c1
[1]
  Inhibition: 12.72%
[2]
  Inhibition: 4.9%
[3]
  Inhibition: 8.22%
[4]
  Inhibition: 4.62%
[5]
  Inhibition: 7.68%
[6]
  Inhibition: -5.39%

## c1ccc(-c2nnc(-c3ccccc3)nn2)cc1
[1]
  Inhibition: 8.93%
[2]
  Inhibition: 4.53%
[3]
  Inhibition: 11.38%
[4]
  Inhibition: -4.08%
[5]
  Inhibition: -1.88%
[6]
  Inhibition: -7.33%

## c1ccc(/N=N/N2CCOCC2)cc1
[1]
  Inhibition: 10.43%
[2]
  Inhibition: -20.45%
[3]
  Inhibition: 2.82%
[4]
  Inhibition: 4.01%
[5]
  Inhibition: 17.7%
[6]
  Inhibition: -10.19%

## Cn1c(=O)c2c(nc(N3CCCCC3)n2C)n(C)c1=O
[1]
  Inhibition: 9.93%
[2]
  Inhibition: 4.85%
[3]
  Inhibition: 2.17%
[4]
  Inhibition: 8.3%
[5]
  Inhibition: 4.05%
[6]
  Inhibition: -7.82%

## NC(=O)C1=C(N)c2ccccc2C1c1ccccc1 (stereo unspecified)
[1]
  Inhibition: -22.4%
[2]
  Inhibition: 2.22%
[3]
  Inhibition: -18.86%
[4]
  Inhibition: 1.18%
[5]
  Inhibition: 4.94%
[6]
  Inhibition: 28.25%

## CCn1c2ccccc2nc2cc3c(cc21)c(Cl)c(=O)c1ccccc13
[1]
  Inhibition: 25.73%
[2]
  Inhibition: 12.51%
[3]
  Inhibition: 3.84%
[4]
  Inhibition: 12.19%
[5]
  Inhibition: -1.37%
[6]
  Inhibition: -5.64%

## CCOC(=O)/C(C#N)=C\c1c[nH]c2ccccc12
[1]
  Inhibition: -10.31%
[2]
  Inhibition: -2.58%
[3]
  Inhibition: -10.08%
[4]
  Inhibition: 2.71%
[5]
  Inhibition: 3.53%
[6]
  Inhibition: 2.4%

## CC1=C2C3OC(=O)C(C)C3CCC2(C)C=C(Cl)C1=O (stereo unspecified)
[1]
  Inhibition: -4.99%
[2]
  Inhibition: -5.14%
[3]
  Inhibition: -9.28%
[4]
  Inhibition: 10.19%
[5]
  Inhibition: 1.04%
[6]
  Inhibition: -2.81%

## CCOC(=O)CCCN(c1[nH]c(C)c(C)c1C#N)S(=O)(=O)c1ccc(C)cc1
[1]
  Inhibition: 20.71%
[2]
  Inhibition: -4.29%
[3]
  Inhibition: 15.68%
[4]
  Inhibition: 14.1%
[5]
  Inhibition: -2.66%
[6]
  Inhibition: -4.37%

## CCOc1nsc(OCC)n1
[1]
  Inhibition: 10.98%
[2]
  Inhibition: -19.84%
[3]
  Inhibition: 11.82%
[4]
  Inhibition: -1.83%
[5]
  Inhibition: 5.3%
[6]
  Inhibition: -10.38%

## Cc1cc(O)cc2c1[C@H]1CC[C@]3(C)C(=O)CC[C@H]3[C@@H]1C=C2
[1]
  Inhibition: 24.45%
[2]
  Inhibition: 13.8%
[3]
  Inhibition: 29.29%
[4]
  Inhibition: -0.57%
[5]
  Inhibition: 12.1%
[6]
  Inhibition: -1.77%

## Cc1ccc(C)c(N2CCN(c3ccncc3N)CC2)c1
[1]
  Inhibition: -5.41%
[2]
  Inhibition: -5.32%
[3]
  Inhibition: 7.02%
[4]
  Inhibition: 8.69%
[5]
  Inhibition: 3.75%
[6]
  Inhibition: -6.74%

## COc1ccc(Nc2cc(Cl)ccc2C(=O)O)cn1
[1]
  Inhibition: -1.71%
[2]
  Inhibition: 14.76%
[3]
  Inhibition: 0%
[4]
  Inhibition: 20.74%
[5]
  Inhibition: 22.9%
[6]
  Inhibition: -8%
